ChEMBL document CHEMBL1201862, “PubChem BioAssay data set” (2004)

What follows are molecules tested against Huntingtin (Homo sapiens) (UniProt P42858) (assay: Quantitative High-Throughput Multiplex Assay to Identify Dual Action Probes in a Cell Model of Huntington: Summary. [Related pubchem assays (depositor defined):AID1471, AID1688, AID2669, AID2672, AID2673, AID2713]).
Type: functional

Chain of Huntingtin (Homo sapiens) (P42858 whole entry): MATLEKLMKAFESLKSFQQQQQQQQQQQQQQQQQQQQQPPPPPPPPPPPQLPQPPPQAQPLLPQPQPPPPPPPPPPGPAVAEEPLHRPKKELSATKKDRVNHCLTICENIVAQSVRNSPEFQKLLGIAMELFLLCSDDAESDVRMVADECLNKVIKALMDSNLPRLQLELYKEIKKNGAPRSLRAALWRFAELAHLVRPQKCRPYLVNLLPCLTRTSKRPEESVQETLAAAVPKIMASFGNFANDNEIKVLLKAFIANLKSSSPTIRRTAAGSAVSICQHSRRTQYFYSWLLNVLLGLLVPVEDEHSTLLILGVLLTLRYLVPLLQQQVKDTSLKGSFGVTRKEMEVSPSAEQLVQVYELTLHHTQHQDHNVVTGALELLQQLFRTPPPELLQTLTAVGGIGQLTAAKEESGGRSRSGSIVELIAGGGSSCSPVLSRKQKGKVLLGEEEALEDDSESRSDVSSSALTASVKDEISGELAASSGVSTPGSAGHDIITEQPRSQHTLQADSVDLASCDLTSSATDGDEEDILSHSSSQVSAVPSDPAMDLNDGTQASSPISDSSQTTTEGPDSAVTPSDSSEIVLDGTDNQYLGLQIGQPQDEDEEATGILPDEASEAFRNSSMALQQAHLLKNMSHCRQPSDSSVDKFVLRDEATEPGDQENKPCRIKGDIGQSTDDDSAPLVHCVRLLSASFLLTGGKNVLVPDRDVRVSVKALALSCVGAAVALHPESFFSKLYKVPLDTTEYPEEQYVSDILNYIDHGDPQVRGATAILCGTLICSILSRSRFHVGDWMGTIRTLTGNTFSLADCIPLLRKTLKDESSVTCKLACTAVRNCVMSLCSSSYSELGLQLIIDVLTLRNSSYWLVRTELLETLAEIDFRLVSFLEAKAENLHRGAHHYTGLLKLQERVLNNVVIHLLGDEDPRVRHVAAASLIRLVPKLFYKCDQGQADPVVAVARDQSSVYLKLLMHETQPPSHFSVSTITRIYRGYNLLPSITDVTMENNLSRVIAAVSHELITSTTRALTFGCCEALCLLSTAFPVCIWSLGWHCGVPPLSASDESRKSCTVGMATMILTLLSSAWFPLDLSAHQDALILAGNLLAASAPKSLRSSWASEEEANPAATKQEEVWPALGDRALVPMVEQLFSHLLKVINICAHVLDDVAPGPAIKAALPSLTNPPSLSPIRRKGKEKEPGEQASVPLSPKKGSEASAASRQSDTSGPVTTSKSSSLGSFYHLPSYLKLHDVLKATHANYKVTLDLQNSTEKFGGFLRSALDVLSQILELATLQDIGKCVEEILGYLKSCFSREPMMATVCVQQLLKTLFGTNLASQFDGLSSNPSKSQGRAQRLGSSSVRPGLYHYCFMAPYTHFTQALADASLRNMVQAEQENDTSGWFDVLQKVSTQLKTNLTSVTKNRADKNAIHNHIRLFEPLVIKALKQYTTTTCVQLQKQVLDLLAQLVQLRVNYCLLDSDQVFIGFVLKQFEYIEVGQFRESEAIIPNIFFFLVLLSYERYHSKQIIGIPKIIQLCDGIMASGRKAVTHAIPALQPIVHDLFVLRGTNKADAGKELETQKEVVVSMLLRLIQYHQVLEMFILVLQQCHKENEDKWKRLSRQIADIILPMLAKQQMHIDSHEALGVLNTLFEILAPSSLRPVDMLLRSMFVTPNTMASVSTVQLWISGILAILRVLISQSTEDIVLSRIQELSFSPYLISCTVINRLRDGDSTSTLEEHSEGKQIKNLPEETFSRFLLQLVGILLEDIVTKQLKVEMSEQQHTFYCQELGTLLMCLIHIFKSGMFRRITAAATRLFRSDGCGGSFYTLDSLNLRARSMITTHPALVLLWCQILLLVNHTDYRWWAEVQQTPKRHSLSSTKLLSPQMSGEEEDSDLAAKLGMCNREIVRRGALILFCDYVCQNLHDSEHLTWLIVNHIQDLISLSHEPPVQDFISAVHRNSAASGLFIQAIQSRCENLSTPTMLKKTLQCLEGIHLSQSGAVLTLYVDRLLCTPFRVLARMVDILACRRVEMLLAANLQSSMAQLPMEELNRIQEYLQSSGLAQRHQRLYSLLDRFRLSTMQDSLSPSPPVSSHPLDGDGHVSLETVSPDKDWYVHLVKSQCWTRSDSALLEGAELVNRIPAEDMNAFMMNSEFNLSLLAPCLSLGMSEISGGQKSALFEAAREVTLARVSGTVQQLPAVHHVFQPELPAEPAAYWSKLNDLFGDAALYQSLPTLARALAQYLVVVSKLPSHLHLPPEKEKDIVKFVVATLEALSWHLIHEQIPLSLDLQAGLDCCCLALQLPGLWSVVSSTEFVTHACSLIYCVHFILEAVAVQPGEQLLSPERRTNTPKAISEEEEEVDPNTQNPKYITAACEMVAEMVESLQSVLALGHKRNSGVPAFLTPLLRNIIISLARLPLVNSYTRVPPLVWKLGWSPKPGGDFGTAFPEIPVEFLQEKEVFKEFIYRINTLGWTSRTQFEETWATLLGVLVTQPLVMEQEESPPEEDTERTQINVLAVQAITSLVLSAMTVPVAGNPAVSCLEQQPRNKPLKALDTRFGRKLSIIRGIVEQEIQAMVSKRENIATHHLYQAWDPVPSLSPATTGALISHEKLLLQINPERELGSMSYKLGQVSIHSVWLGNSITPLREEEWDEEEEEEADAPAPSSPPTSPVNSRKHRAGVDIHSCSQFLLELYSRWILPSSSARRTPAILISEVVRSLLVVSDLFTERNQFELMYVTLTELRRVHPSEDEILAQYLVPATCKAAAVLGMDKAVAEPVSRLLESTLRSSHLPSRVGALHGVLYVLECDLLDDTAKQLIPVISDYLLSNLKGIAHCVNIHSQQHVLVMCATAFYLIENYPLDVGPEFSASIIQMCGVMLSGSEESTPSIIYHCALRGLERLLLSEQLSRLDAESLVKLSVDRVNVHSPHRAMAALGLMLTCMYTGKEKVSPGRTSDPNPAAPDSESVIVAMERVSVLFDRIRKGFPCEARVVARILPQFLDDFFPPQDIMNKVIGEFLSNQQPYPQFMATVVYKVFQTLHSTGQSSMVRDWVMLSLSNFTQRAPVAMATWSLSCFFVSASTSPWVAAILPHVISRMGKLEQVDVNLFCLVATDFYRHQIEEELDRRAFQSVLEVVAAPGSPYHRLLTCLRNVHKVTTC

Potency, 8.68 µM:
Cn1nnnc1Sc1ncnc2scc(-c3ccccc3)c12

Potency, active:
Cn1nnnc1Sc1ncnc2scc(-c3ccc(Cl)cc3)c12 15.8 µM
Cc1ccccc1-c1csc2ncnc(Sc3nnnn3C)c12 63.1 µM
COc1cccc(-c2csc3ncnc(Sc4nnnn4C)c23)c1 7.94 µM
Cn1nnnc1Sc1ncnc2scc(-c3ccccc3F)c12 12.6 µM
Cn1nnnc1Sc1ncnc2scc(-c3cccc(F)c3)c12 7.94 µM
COc1ccccc1-c1csc2ncnc(Sc3nnnn3C)c12 79.4 µM
COc1ccc(-c2csc3ncnc(Sc4nnnn4C)c23)cc1 12.6 µM
Cc1cccc(-c2csc3ncnc(Sc4nnnn4C)c23)c1 15.8 µM
Cn1nnnc1Sc1ncnc2scc(-c3ccccc3C(F)(F)F)c12 25.1 µM
Cc1ccc(-c2csc3ncnc(Sc4nnnn4C)c23)cc1 15.8 µM
